The text below walks through data of the supplement of paper PMC9262897, “Low-cost anti-mycobacterial drug discovery using engineered E. coli” (Nature Communications, 2022).

SMILES strings stand for the structures. Structures can show the parent of a compound that is named as a salt. ± gives the standard deviation of the averaged measurements.

This assay concerns E. coli TESEC Mtb Asd. Briefly: growth (OD600 after 10 h); higher = more growth (less inhibition). Conditions: arabinose induction (level): Low; compound 0.1 mM; raw OD600 reference: median of DMSO wells 0.417, cell-free background 0.041. On the procedure: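 TESEC E. coli strains in which the native enzyme is deleted and replaced by arabinose-inducible Mtb Asd, DapB, CysH or TrpD, each grown in its selective medium. Strains were screened against the Prestwick library at 0.1 mM and 1% DMSO in 384-well format at low and high arabinose induction. Growth is read as OD600 after 10 h in triplicate.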
Consider `CCC(=O)O[C@@](Cc1ccccc1)(c1ccccc1)[C@@H](C)CN(C)C` [Levopropoxyphene napsylate], for which the growth was found to be 0.388 ± 0.047.

In turn, `COP(=O)(OC)C(O)C(Cl)(Cl)Cl` (stereo not given) [Trichlorfon] gave a growth of 0.363 ± 0.079.

For `CCN[C@@H](C)Cc1cccc(C(F)(F)F)c1` [Dexfenfluramine hydrochloride], the growth is 0.335 ± 0.083.

In turn, `CN1C(=O)CCS(=O)(=O)C1c1ccc(Cl)cc1` (stereo not given) [Chlormezanone] registered a growth of 0.407 ± 0.066.

Take `O=c1c2ccccc2[se]n1-c1ccccc1` [Ebselen]: the growth came out at 0.061 ± 0.008.

In the case of `C[C@@H]1CN([C@H]2CC[C@](C#N)(c3ccc(F)cc3)CC2)CC[C@]1(C(=O)O)c1ccccc1` [Levocabastine hydrochloride], the growth is 0.384 ± 0.03.

In turn, `C[N+]12CCC(CC1)C(OC(=O)C(O)(c1ccccc1)c1ccccc1)C2` (stereo not given) [Clidinium bromide] gave a growth of 0.453 ± 0.034.

As to `C[C@]12CCC(=O)C(O)=C1CC[C@@H]1[C@@H]2CC[C@]2(C)C(=O)CC[C@@H]12` [Formestane], the growth was 0.25 ± 0.052.

Compound `NCCCNCCSP(=O)(O)O` [Amifostine] came in with a growth of 0.431 ± 0.061.

In the case of `CC(C)(N)Cc1ccccc1` [Phentermine hydrochloride], the growth is 0.297 ± 0.017.

`CN[C@@H]1C[C@@H](c2ccc(Cl)c(Cl)c2)c2ccccc21` [Indatraline hydrochloride] showed a growth of 0.0522 ± 0.0001.

Turning to `C[C@@H]1CC[C@H]2[C@@H](C)C(=O)O[C@@H]3O[C@@]4(C)CC[C@@H]1[C@]32OO4` [Artemisinin], the growth stood at 0.216 ± 0.042.

Compound `CCCC[N+]1(C)[C@@H]2CC(OC(=O)[C@H](CO)c3ccccc3)C[C@H]1[C@@H]1O[C@@H]12` (stereo not given in full) [Butylscopolammonium (n-) bromide] showed a growth of 0.412 ± 0.034.

`O=P1(NCCCl)OCCCN1CCCl` (stereo not given) [Ifosfamide]: the growth stood at 0.48 ± 0.032.

`CCN(C(C)=O)c1cccc(-c2ccnc3c(C#N)cnn23)c1` [Zaleplon] displayed a growth of 0.307 ± 0.086.

On to `C[C@]12CCC(=O)C=C1CC[C@@H]1[C@@H]2C(=O)C[C@]2(C)C(=O)CC[C@@H]12` [Adrenosterone], for which the growth stood at 0.445 ± 0.023.

`CN1CCN(C(=O)OC2c3nccnc3C(=O)N2c2ccc(Cl)cn2)CC1` (stereo not given) [Zopiclone] registered a growth of 0.358 ± 0.056.

Regarding `O=C(O)CCCc1ccc(N(CCCl)CCCl)cc1` [Chlorambucil], the growth came to 0.288 ± 0.096.

Consider `CCC1(C)CC(=O)NC(=O)C1` [Bemegride], for which the growth was 0.46 ± 0.0049.

Compound `CCCCCC[C@H]1C(=O)O[C@H](C)[C@H](NC(=O)c2cccc(NC=O)c2O)C(=O)O[C@@H](C)[C@@H]1OC(=O)CC(C)C` [Antimycin A] came in with a growth of 0.316 ± 0.12.

As for `CC(=O)OCC1=C(C(=O)O)N2C(=O)[C@@H](N)[C@H]2SC1` [Cephalosporanic acid, 7-amino], the growth stood at 0.402 ± 0.086.

Consider `CC(N)C(O)c1ccccc1` (stereo not given) [Phenylpropanolamine hydrochloride], for which the growth turned out to be 0.433 ± 0.067.

The compound `C[C@]12Cc3c[nH]nc3C[C@@H]1CC[C@@H]1[C@@H]2CC[C@@]2(C)[C@H]1CC[C@]2(C)O` [Stanozolol] displayed a growth of 0.271 ± 0.051.

In the case of `NC(=O)CN1CCCC1=O` [Piracetam], the growth was 0.325 ± 0.092.

For `O=P1(N(CCCl)CCCl)NCCCO1` (stereo not given) [Cyclophosphamide], the growth turned out to be 0.446 ± 0.014.
